# Bioassay records as filed in PubChem BioAssay.
# TTR transcr act = increases transthyretin transcription; 1.3% of 92,000 active; SH-SY5Y TTR promoter Gaussia luciferase, luminescence; 100% = recombinant luciferase protein wells; activation, % at 16.7 µM; AID 1117267;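 active = activation above the mean of all tested compounds plus 3 SD, cut at about 9.5% in these data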;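 also: cells exposed to compounds for one day before reading; 0% = median of all test compound wells on the plate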
# TTR inh HuH7 = decreases TTR transcription in HuH7 cells in activator counter-screen. shares compounds with TTR transcr act. HuH7 TTR promoter-Gaussia luciferase reporter, luminescence. inhibition, % at 16.7 µM. 4% of 1,100 active. AID 1117279;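 active = average inhibition above the solvent-only control wells' mean plus 3 SD, cut at about 15% in these data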;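 also: 0% = cells with DMSO only and 100% = cells with inhibitor control FD; inhibitors lower well luminescence so higher value means more inhibition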
# TTR act confirm = confirmation of human transthyretin transcription activators | shares compounds with TTR transcr act | SHSY5Y TTR promoter Gaussia luciferase, luminescence; 100% = purified Lucia enzyme wells, no cells | activation, % at 16.7 µM | 1,100 tested, under 10 active;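 active = mean activation above a set limit taken from the earlier primary screen, cut at about 11% in these data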;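 also: 0% = DMSO-treated cells and 100% = recombinant Lucia luciferase without cells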
# Starred values were filed as active, the others as inactive. Only a selection was taken, and hits are over-represented in it overall.
SMILES,TTR transcr act,others
COc1ccccc1N1CCN(C(=O)CSc2nnc(NC(=O)C(C)C)s2)CC1,13.0*,TTR inh HuH7=-28.2;TTR act confirm=-0.3
O=C1CCC[C@H]2Cc3nc4cc5c(cc4cc3C[C@]23CCCN13)OCO5,2.8,
O=C(NCc1ccc2c(c1)OCO2)C1CCN(S(=O)(=O)N2CCCCC2)CC1,0.3,
C=CCN1C(=O)[C@H](CC(=O)NCCCCc2ccccc2)[C@@]2(C(=O)OCC)CCCC=C12,0.4,
CCCN1CNc2c(c(=O)[nH]c(=S)n2CCc2c(Cl)cccc2Cl)C1,-0.4,
COc1ccc(NC(=O)CCCC(=O)O)cc1Cl,-0.3,
O=c1c2cc3cc4c(cc3nc2ncn1Cc1cccnc1)OCO4,18.2*,TTR inh HuH7=-10.1;TTR act confirm=2.0
O=C(CCc1ccccc1)N1CCCC1,11.4*,TTR inh HuH7=-4.6;TTR act confirm=-0.3
Cc1cc(C)c(-c2c(O)c3cccnc3n(C)c2=O)c(C)c1,10.5*,TTR inh HuH7=-10.1;TTR act confirm=0.4
CCOC(=O)[C@@]12CCC3=C1N(CCC3)C(=O)[C@H](CC(=O)N1CCC(c3ccccc3)CC1)C2,1.9,
C[C@@H]1CN([C@@H](C)CO)C(=O)CCCn2cc(nn2)CO[C@H]1CN(C)C(=O)Cc1ccccc1,0.1,
CCOC(=O)C1CCN(C(=O)Cn2nc(C)n3nc(-c4ccc(OC)cc4)cc3c2=O)CC1,10.7*,TTR inh HuH7=-5.5;TTR act confirm=-1.5
CC(C)Oc1ccc(-c2csc(N3CCC(C(N)=O)CC3)n2)cc1,-1.9,
Cc1cc(C(=O)NCCCn2ccnc2)cs1,0.4,
CCCC1CCC2(CCCN2CCOC(=O)Nc2ccccc2C)CC1 (stereo unspecified),-2.1,
O=C(NCCc1c[nH]c2ccccc12)OCc1cn(-c2ccc(F)cc2F)nn1,3.8,
C#CCOCCOCCOCCNc1nc(N2CCOCC2)nc(N2CCN(C(=O)[C@H](CCCCN)n3cc([C@@H](N)CO)nn3)CC2)n1,2.2,
C#CCNC(=O)C[C@H]1C(=O)N(CCCOC)C2=CCCC[C@@]21C(=O)OCC,3.1,
CCOc1ccccc1NC(=O)c1cc(Cl)ccc1NC(=O)c1ccco1,12.1*,TTR inh HuH7=-10.8;TTR act confirm=0.4
Cc1nnc(SCc2ccc(Cl)cc2)nc1/C=C/N(C)C,9.7*,TTR inh HuH7=17.2*;TTR act confirm=-1.6
COc1ccc(CCNC(=O)c2c(N)[nH]c(C(=O)c3ccccc3)c2-c2ccc(N(C)C)cc2)cc1,-1.7,
C[C@H](CO)N1C[C@H](C)[C@@H](CN(C)C(=O)Nc2ccc(C(F)(F)F)cc2)OCc2cn(nn2)CCCC1=O,-0.3,
CCOC(=O)c1cc(S(=O)(=O)N2CCCC2)cn1C,-0.4,
O=C(OCC#CCSc1nnc(-c2cccc3ccccc23)o1)c1sccc1Cl,0.2,
COC(=O)[C@@H]1N=C(c2ccc(OC)cc2)O[C@]12C(=O)N(Cc1cn(Cc3ccccc3)nn1)c1cccc(Cl)c12,-0.2,
SMILES,TTR transcr act,others
CC(C)C[C@H](NC1(C(=O)NCCc2c[nH]c3ccccc23)CCC1)C(=O)NCCCc1ccccc1,-1.5,
Cc1ccsc1C(=O)OCC(=O)N(Cc1ccccc1)C(C)C,2.1,
COCCN(CC(=O)Nc1cccc(C)c1C)C(=O)Cc1cccs1,5.1,
N/C(=N\OC(=O)c1cccnc1)c1ccc(Cl)cc1Cl,-0.2,
Cc1ccc(CCNC(=O)C2CCC(CNc3c(N4CCC(C)CC4)c(=O)c3=O)CC2)cc1 (stereo unspecified),22.6*,TTR inh HuH7=2.9;TTR act confirm=-0.4
O=C(COc1ccc(-n2cnnn2)cc1)Nc1ccc(F)c(F)c1,12.8*,TTR inh HuH7=-17.8;TTR act confirm=0.8
CC1(C)CC(=O)C(C=NCCN2CCN(C(=S)NC3CCCCC3)CC2)=C(O)C1,2.0,
COC(=O)[C@H](CCSC)NC(=O)NCCc1ccc(F)cc1,1.3,
Cc1ccc(S(=O)(=O)NCC2Cc3ccccc3N2S(=O)(=O)c2ccc(C)cc2)cc1 (stereo unspecified),0.5,
COc1ccc(Cn2ccc3ccc(-c4ccc5ccn(C(=O)c6cccc(OC)c6)c5c4)cc32)cc1,-1.2,
Cc1cccc(C(=O)Nc2nc3ncccn3c2-c2ccc(F)cc2)c1,5.3,
Cc1ccc2nc3sc(C(=O)N4CCN(C)CC4)cc3cc2c1,0.2,
O=C(/C=C/[C@H]1O[C@@H](n2cnc3c(NC(=O)c4ccccc4)ncnc32)[C@H](O)[C@@H]1O)NCCc1c[nH]c2ccccc12,-0.9,
CCOc1ccc(CCNC(=O)c2ccc3[nH]ccc3c2)cc1OCC,0.3,
O=C(COC(=O)c1ccccn1)NCCc1ccc(Cl)cc1,10.5*,TTR inh HuH7=-8.4;TTR act confirm=0.3
CCN1CCCCC(NC(=O)c2ccc(Cl)cc2Cl)C1=O (stereo unspecified),-0.5,
Cc1ccccc1C1CCC2(CC1)CCN(CC[C@@H](O)c1ccccc1)C2=O (stereo partly specified),1.6,
COC(=O)[C@]12C[C@H](CC(=O)NCCCN3CCCC3=O)C(=O)N(Cc3ccco3)C1=C[C@H](C1CCCC1)O[C@@H]2C,-0.2,
C#CCNC(=O)C[C@H]1C[C@@]2(C(=O)OC)C(=C[C@H](C3CCCC3)O[C@@H]2C)N(Cc2ccc(Cl)cc2Cl)C1=O,0.2,
COC(=O)C1=C(C(=O)OC)[C@@]2([C@@H](Cc3ccc(C)cc3)Nc3ccccc3)C=C[C@@H]1O2,-6.7,
O=C(CSc1cccc[n+]1[O-])Nc1ccc(Br)cc1Br,0.2,
N#Cc1ccc(C(=O)NCC(c2ccco2)N2CCCCC2)cc1 (stereo unspecified),-1.9,
C#CCCC(=O)Nc1sc2c(c1-c1nc3ccccc3s1)CCN(C(C)C)C2,-0.1,
C=CCN(C)C(C#Cc1ccccc1)Cc1ccccc1 (stereo unspecified),-0.1,
O=C(NCC1CCCO1)c1ccc2c(=O)n(Cc3ccc(Cl)cc3)c(=S)[nH]c2c1 (stereo unspecified),0.4,
SMILES,TTR transcr act,others
COc1cc(C(=O)NCCCn2ccnc2)cc(OC)c1OC,-0.6,
CC1C(=O)N(Cc2cn(CCC3OCCO3)nn2)CCS(=O)(=O)N1Cc1ccc(-c2cccc(N(C)C)c2)cc1 (stereo unspecified),36.9*,TTR inh HuH7=-4.3;TTR act confirm=1.3
C=CCNC(=O)N1CCC(CO)(Cc2ccc(Cl)cc2)CC1,-0.9,
Cc1cc(C)n(CC(=O)c2ccccc2)c(=O)c1C#N,16.2*,TTR inh HuH7=-7.3;TTR act confirm=-0.3
COc1ccc2[nH]c(C(=O)N(Cc3ccccn3)Cc3ccccn3)cc2c1,0.7,
O=C(/C=C/[C@H]1O[C@@H](n2cnc3c(NC(=O)c4ccccc4)ncnc32)[C@H](O)[C@@H]1O)NCCc1ccc(F)cc1,20.8*,TTR inh HuH7=-22.2;TTR act confirm=0.4
COc1cccc(NC(=O)COC(=O)c2sccc2C)c1,-0.2,
CC(C)CN1C[C@@H]2CSCCS(=O)(=O)N2C1=O,1.3,
O=C(c1nc2nc(-c3ccccc3)cc(C(F)(F)F)n2n1)N1CCCCC1,11.0*,TTR inh HuH7=-2.9;TTR act confirm=0.1
COc1ccc(-n2cnnc2SCC(=O)NCc2cccs2)cc1,2.7,
C[C@H]1CN([C@@H](C)CO)C(=O)Cc2cc(NC(=O)Nc3ccccc3)ccc2O[C@H]1CN(C)Cc1ccccc1,-3.3,
COC(=O)[C@]12C[C@H](CC(=O)NCc3cccc(C(F)(F)F)c3)C(=O)N(Cc3cccc4ccccc34)C1=C[C@H](C(C)C)O[C@@H]2C1CC1,-0.3,
C=CCN1C(=O)[C@H](CC(=O)N2CCCC2)[C@@]2(C(=O)OCC)CCCC=C12,1.8,
COc1ccccc1CNC(=O)c1ccc2c(=O)n(CC3CCCO3)c(=S)[nH]c2c1 (stereo unspecified),1.1,
O=C(NCCc1ccccc1)OCc1cn(Cc2ccc(Cl)cc2)nn1,-0.2,
